Giardia kill: Giardia lamblia killing; Giardia lamblia trophozoite viability; activity change, % at 7.66 µM, hits read low; 340,000 tested, 0.15% active; AID 540267; in the data active = activity change below about -80%; inconclusive = between about -30% and that limit;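 also: parasites exposed to compound for two days anaerobically before the ATP read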
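Compounds were tested on trophozoites seeded at 100 cells/well and held 48 hrs at 37 deg C anaerobically. An ATP-based luminescent kit measured the remaining live cells.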
HT1080NT lethal: kills 2HG-producing HT-1080-NT fibrosarcoma cells; Potency, µM (doses to about 46.1 µM), usual class: cytotoxic; AID 686970; HT-1080-NT fibrosarcoma viability, CellTiter-Glo ATP luminescence, 48 h; 360,000 tested, 1.6% active;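 also: NT is the 2HG producing partner of a matched IDH1 knockdown line; nearly all actives have a fitted effect of over 55% in size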
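HT-1080-NT; 750 cells/well; 5% FBS RPMI; 48 h compound, 37 degrees C; CellTiter-Glo luminescence; curve fitting and curve-class assignment.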
IL1B secr inh: inhibitors of inflammasome signaling (IL-1 beta secretion); THP-1 LPS/ATP IL-1B secretion, AlphaLISA, 16 h; active compounds read low; activity change, % at 57.5 µM; 360,000 tested, 4.7% active; in the data active = activity change below about -50%; inconclusive = mostly about -30% to -49%
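THP-1 cells pretreated 1 hr with compounds (up to 57.5 uM final), then stimulated with LPS (250 ng/mL final) plus ATP (1.25 mM final); secreted IL-1B measured by AlphaLISA after 16 hr, decreased signal indicating inhibition.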
HepG2 tox: counter-screen for TGF-b inhibitors: cytotoxicity in HepG2 cells. 410,000 tested, 0.76% active. Potency, µM (highest dose often 46.1 µM), most hits filed as cytotoxic. HepG2 CAGA-GFP viability, ATP luminescence, 18 h
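CellTiter-Glo luminescence gave cytotoxicity after 18 hours at 37 degrees C. The cells were HepG2 CAGA-GFP in 1% FBS DMEM, stimulated with 500 pg/mL TGF-beta after compound addition. %Activity was normalised to no-cell wells (complete cell-killing) and DMSO (no toxicity), and curves were fitted and classified.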
TGFb inhibitor: inhibitors of TGF-b signaling | Potency, µM (series often up to 46.1 µM), most hits filed as inhibitors | 410,000 tested, 1.2% active | HepG2 CAGA-GFP TGF-b/SMAD3 reporter, GFP fluorescence, 18 h; TGF-beta stimulated, 500 pg/mL final; also: nearly all actives have a fitted effect of over 65% in size
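HEPG2 CAGA-GFP cells (1000/well, DMEM with 1% FBS) were pre-incubated 2 h at 37 degrees C, given compound by pin tool, then stimulated with TGF-beta at 500 pg/mL final for 18 h before per-cell GFP fluorescence imaging.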
HT1080 IDH1KD tx: HT-1080 IDH1 knockdown cell toxicity (counter line) | HT-1080 IDH1 knockdown viability, ATP luminescence, 48 h | 360,000 tested, 2% active | Potency, µM (titrated, usually from 46.1 µM), most hits filed as cytotoxic | AID 686971
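After a 2 h attachment period, IDH1KD HT-1080 cells took pin-transferred compound for 48 h at 37 °C; ATP-based luminescence after 10 min room-temperature reagent incubation reported viability.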
Each line names hits and unclear results; the compound was inactive in the other large screens; ! = not active in a repeat. Most compounds without a hit are left out; they make up all but 6.5% or so of the library. Unless noted, calls follow the shape of the dose curve; as a rule, active = well fitted curve in the direction sought with a large enough effect; inconclusive = small, poorly fitted or top-dose-only effect, or another doubt; inactive = no such curve, though single readings can be large; an effect the other way counts as inactive or inconclusive.

CCOc1cc(/C=C2\C(=O)ON=C2C)ccc1OCc1ccccc1	HT1080NT lethal inconclusive, IL1B secr inh -117, HT1080 IDH1KD tx inconclusive
Cc1ccc(C)c(S(=O)(=O)N2CCN(C(=O)CCC(=O)c3cc(C)sc3C)CC2)c1	IL1B secr inh -54
Cc1ccc(C2CC(=O)C=C(NCc3ccccc3)C2)cc1 (stereo unspecified)	HT1080NT lethal inconclusive, HT1080 IDH1KD tx 21µM
CCOC(=O)O[C@]1(C(=O)COC(=O)CC)CC[C@H]2[C@@H]3CCC4=CC(=O)C=C[C@]4(C)[C@H]3[C@@H](O)C[C@@]21C	none
N#CC1=C(c2ccccc2)/C(=C/c2ccccc2)OC1=O	IL1B secr inh -104.4, TGFb inhibitor inconclusive
Cc1ccc(N(O)C(C)(C)C)cc1	none
CCCN(CC(=O)Nc1cc(Cl)ccc1Cl)C(=O)c1ccccc1SCC(=O)N1CCCC1	none
CC1=NC(C)(C)Cc2ccccc21	none
COc1ccc(Cc2c(Cl)ncnc2Cl)cc1	IL1B secr inh -111.5
O=[N+]([O-])c1cc(Cl)cc(/C=N/Nc2nc3ccccc3s2)c1O	HT1080NT lethal 21µM, HT1080 IDH1KD tx 18µM
Cc1ccc(C(=O)c2c(C)oc3c2C(=O)C(=O)c2ccccc2-3)cc1	HT1080NT lethal inconclusive, IL1B secr inh -121, TGFb inhibitor inconclusive, HT1080 IDH1KD tx inconclusive
COc1ccccc1-n1cc(-c2ccccc2)[nH]c1=S	none
C=CCc1ccccc1OCC(O)CN1CCN(c2ccccc2)CC1 (stereo unspecified)	TGFb inhibitor inconclusive (no result: Giardia kill, HT1080NT lethal, IL1B secr inh, HT1080 IDH1KD tx)
COc1cc(C(=O)NCCOc2ccccc2)cc(OC)c1OC	none
Cc1cc2oc(=O)cc(CN3CCCCC3C)c2cc1C (stereo unspecified)	HT1080NT lethal inconclusive
CCN(CC(=O)Nc1ccccc1OC)Cc1csc(CC(=O)Nc2ccc(C)cc2)n1	none
COC(=O)c1ccc(C2C(Oc3ccc(OC)cc3)C(=O)N2CCc2ccc(F)cc2)cc1 (stereo unspecified)	none
CCCCOc1cccc(C(=O)Nc2ccc(NC(=O)c3cccs3)cc2)c1	HT1080NT lethal 21µM, HT1080 IDH1KD tx 15µM
Cc1cnn(CCC(=O)NNC(=S)Nc2cccc(Cl)c2)c1	HT1080NT lethal 0.79µM, HT1080 IDH1KD tx 0.71µM
Cc1ccc(NC(=O)Cc2nc(COC(=O)Cc3cccc(C(F)(F)F)c3)cs2)cc1	none
O=C(CSC1=NC2(CCCCCC2)N=C1c1ccccc1)Nc1ccc2c(c1)OCCO2	HT1080NT lethal inconclusive, IL1B secr inh -75, HT1080 IDH1KD tx inconclusive
CCOC(=O)c1c(C)c(C(=O)N2CCN(C(=O)c3ccco3)CC2)c(C)n1C	none
Nc1ccc2nc(-c3ccc(Cl)cc3)[nH]c2c1	HT1080NT lethal 23µM, HepG2 tox 13µM, TGFb inhibitor inconclusive, HT1080 IDH1KD tx 21µM
Cc1ccc(C(=O)NC(=S)Nc2c(C)ccc3nsnc23)cc1	none
CN(C)CCNC(=O)/C(=C/c1ccc(-c2ccc(Cl)cc2)o1)NC(=O)c1ccccc1	IL1B secr inh -93.1, HepG2 tox 15.8µM, TGFb inhibitor inconclusive
CC(/C=C1\SC(=S)N(CCCC(=O)Nc2ccc(C(=O)O)c(O)c2)C1=O)=C\c1ccccc1	IL1B secr inh -55
O=C(OCC(O)CO)c1ccccc1Nc1ccnc2cc(Cl)ccc12 (stereo unspecified)	IL1B secr inh -83
Cc1ccn2c(Nc3ccccc3C)c(-c3ccccn3)nc2c1	HT1080NT lethal 15µM, HepG2 tox 16µM!, TGFb inhibitor 13µM, HT1080 IDH1KD tx 9.2µM
CCN(CC)S(=O)(=O)c1ccc2c(c1)N(CC(=O)NCCCN1CCN(c3ccccc3F)CC1)C(=O)CO2	TGFb inhibitor inconclusive (no result: Giardia kill, HT1080NT lethal, IL1B secr inh, HT1080 IDH1KD tx)
Cc1ccc(S(=O)(=O)/C(=C/Cl)NC(=O)c2ccccc2)cc1	HT1080NT lethal inconclusive, IL1B secr inh -73, TGFb inhibitor inconclusive, HT1080 IDH1KD tx 21µM
Oc1ccc(CN2CCCCC2)c2cccnc12	HT1080NT lethal 3.16µM, TGFb inhibitor 3.16µM, HT1080 IDH1KD tx 1.41µM
OC(COc1ccc2ccccc2c1Br)Cn1cnc(-c2ccccc2)c1 (stereo unspecified)	HT1080NT lethal inconclusive, IL1B secr inh -95.8, TGFb inhibitor inconclusive, HT1080 IDH1KD tx inconclusive
CC1CCN(c2nc(-c3cccnc3)nc3scc(-c4ccccc4)c23)CC1	none
